{
  "source": "paper PMC11062922",
  "about": "(Nature Chemical Biology, 2023)",
  "key": {"CLK4": {"system": "CLK4", "conditions": "read-out: apparent Kd, n = 1"}, "FER": {"system": "FER", "conditions": "read-out: apparent Kd, n = 1"}},
  "note": "Read-outs that look alike come from different tables or passages of the source.",
  "data": [
    {"substance": "Lestaurtinib", "values": [
      {"measurement": "potency estimated from few doses", "setting": "CLK4; compound concentrations:100 nM and 1000 nM (sheet 'Lestaurtinib' of Supplementary Table 1),run:Lestaurtinib_02768_R3,Plate:MR028", "result": 50.7, "unit": "nM"},
      {"measurement": "potency estimated from few doses", "setting": "CLK4; compound concentrations:100 nM and 1000 nM (sheet 'Lestaurtinib' of Supplementary Table 1),run:Lestaurtinib_02795_R1,Plate:MR022", "result": 63.3, "unit": "nM"},
      {"measurement": "potency estimated from few doses", "setting": "CLK4; compound concentrations:100 nM and 1000 nM (sheet 'Lestaurtinib' of Supplementary Table 1),run:Lestaurtinib_02795_R2,Plate:MR022", "result": 42.4, "unit": "nM"},
      {"measurement": "potency estimated from few doses", "setting": "CLK4; compound concentrations:100 nM and 1000 nM (sheet 'Lestaurtinib' of Supplementary Table 1),run:Lestaurtinib_02802_R2,Plate:MR029", "result": 62.9, "unit": "nM"},
      {"measurement": "potency estimated from few doses", "setting": "CLK4; compound concentrations:100 nM and 1000 nM (sheet 'Lestaurtinib' of Supplementary Table 1),run:Lestaurtinib_02802_R3,Plate:MR029", "result": 42.9, "unit": "nM"},
      {"measurement": "potency estimated from few doses", "setting": "CLK4; compound concentrations:100 nM and 1000 nM (sheet 'Lestaurtinib' of Supplementary Table 1),run:Lestaurtinib_02896_R1,Plate:MR030", "result": 45.2, "unit": "nM"},
      {"measurement": "potency estimated from few doses", "setting": "CLK4; compound concentrations:100 nM and 1000 nM (sheet 'Lestaurtinib' of Supplementary Table 1),run:Lestaurtinib_02896_R2,Plate:MR030", "result": 44.9, "unit": "nM"},
      {"measurement": "potency estimated from few doses", "setting": "CLK4; compound concentrations:100 nM and 1000 nM (sheet 'Lestaurtinib' of Supplementary Table 1),run:Lestaurtinib_03172_R3,Plate:MR031", "result": 82.5, "unit": "nM"},
      {"measurement": "potency estimated from few doses", "setting": "CLK4; compound concentrations:100 nM and 1000 nM (sheet 'Lestaurtinib' of Supplementary Table 1),run:Lestaurtinib_03252_R2,Plate:MR032", "result": 38.7, "unit": "nM"},
      {"measurement": "potency estimated from few doses", "setting": "CLK4; compound concentrations:100 nM and 1000 nM (sheet 'Lestaurtinib' of Supplementary Table 1),run:Lestaurtinib_03260_R1,Plate:MR033", "result": 95, "unit": "nM"},
      {"measurement": "potency estimated from few doses", "setting": "CLK4; compound concentrations:100 nM and 1000 nM (sheet 'Lestaurtinib' of Supplementary Table 1),run:Lestaurtinib_03260_R2,Plate:MR033", "result": 130, "unit": "nM"},
      {"measurement": "potency estimated from few doses", "setting": "CLK4; compound concentrations:100 nM and 1000 nM (sheet 'Lestaurtinib' of Supplementary Table 1),run:Lestaurtinib_03260_R3,Plate:MR033", "result": 60.5, "unit": "nM"},
      {"measurement": "potency estimated from few doses", "setting": "FER; compound concentrations:100 nM and 1000 nM (sheet 'Lestaurtinib' of Supplementary Table 1),run:Lestaurtinib_02339_R1,Plate:MR001", "result": 361, "unit": "nM"},
      {"measurement": "potency estimated from few doses", "setting": "FER; compound concentrations:100 nM and 1000 nM (sheet 'Lestaurtinib' of Supplementary Table 1),run:Lestaurtinib_02339_R2,Plate:MR001", "result": 254, "unit": "nM"},
      {"measurement": "potency estimated from few doses", "setting": "FER; compound concentrations:100 nM and 1000 nM (sheet 'Lestaurtinib' of Supplementary Table 1),run:Lestaurtinib_02339_R3,Plate:MR001", "result": 336, "unit": "nM"},
      {"measurement": "potency estimated from few doses", "setting": "FER; compound concentrations:100 nM and 1000 nM (sheet 'Lestaurtinib' of Supplementary Table 1),run:Lestaurtinib_02364_R1,Plate:MR002", "result": 298, "unit": "nM"},
      {"measurement": "potency estimated from few doses", "setting": "FER; compound concentrations:100 nM and 1000 nM (sheet 'Lestaurtinib' of Supplementary Table 1),run:Lestaurtinib_02364_R2,Plate:MR002", "result": 396, "unit": "nM"},
      {"measurement": "potency estimated from few doses", "setting": "FER; compound concentrations:100 nM and 1000 nM (sheet 'Lestaurtinib' of Supplementary Table 1),run:Lestaurtinib_02367_R1,Plate:MR003", "result": 327, "unit": "nM"},
      {"measurement": "potency estimated from few doses", "setting": "FER; compound concentrations:100 nM and 1000 nM (sheet 'Lestaurtinib' of Supplementary Table 1),run:Lestaurtinib_02367_R2,Plate:MR003", "result": 319, "unit": "nM"},
      {"measurement": "potency estimated from few doses", "setting": "FER; compound concentrations:100 nM and 1000 nM (sheet 'Lestaurtinib' of Supplementary Table 1),run:Lestaurtinib_02367_R3,Plate:MR003", "result": 310, "unit": "nM"},
      {"measurement": "potency estimated from few doses", "setting": "FER; compound concentrations:100 nM and 1000 nM (sheet 'Lestaurtinib' of Supplementary Table 1),run:Lestaurtinib_02381_R1,Plate:MR004", "result": 385, "unit": "nM"},
      {"measurement": "potency estimated from few doses", "setting": "FER; compound concentrations:100 nM and 1000 nM (sheet 'Lestaurtinib' of Supplementary Table 1),run:Lestaurtinib_02381_R2,Plate:MR004", "result": 362, "unit": "nM"},
      {"measurement": "potency estimated from few doses", "setting": "FER; compound concentrations:100 nM and 1000 nM (sheet 'Lestaurtinib' of Supplementary Table 1),run:Lestaurtinib_02381_R3,Plate:MR004", "result": 336, "unit": "nM"},
      {"measurement": "potency estimated from few doses", "setting": "FER; compound concentrations:100 nM and 1000 nM (sheet 'Lestaurtinib' of Supplementary Table 1),run:Lestaurtinib_02407_R3,Plate:MR005", "result": 459, "unit": "nM"},
      {"measurement": "potency estimated from few doses", "setting": "FER; compound concentrations:100 nM and 1000 nM (sheet 'Lestaurtinib' of Supplementary Table 1),run:Lestaurtinib_02422_R3,Plate:MR006", "result": 307, "unit": "nM"},
      {"measurement": "potency estimated from few doses", "setting": "FER; compound concentrations:100 nM and 1000 nM (sheet 'Lestaurtinib' of Supplementary Table 1),run:Lestaurtinib_02437_R2,Plate:MR007", "result": 347, "unit": "nM"},
      {"measurement": "potency estimated from few doses", "setting": "FER; compound concentrations:100 nM and 1000 nM (sheet 'Lestaurtinib' of Supplementary Table 1),run:Lestaurtinib_02437_R3,Plate:MR007", "result": 30.6, "unit": "nM"},
      {"measurement": "potency estimated from few doses", "setting": "FER; compound concentrations:100 nM and 1000 nM (sheet 'Lestaurtinib' of Supplementary Table 1),run:Lestaurtinib_02438_R1,Plate:MR008", "result": 352, "unit": "nM"},
      {"measurement": "potency estimated from few doses", "setting": "FER; compound concentrations:100 nM and 1000 nM (sheet 'Lestaurtinib' of Supplementary Table 1),run:Lestaurtinib_02438_R2,Plate:MR008", "result": 345, "unit": "nM"},
      {"measurement": "potency estimated from few doses", "setting": "FER; compound concentrations:100 nM and 1000 nM (sheet 'Lestaurtinib' of Supplementary Table 1),run:Lestaurtinib_02438_R3,Plate:MR008", "result": 356, "unit": "nM"},
      {"measurement": "potency estimated from few doses", "setting": "FER; compound concentrations:100 nM and 1000 nM (sheet 'Lestaurtinib' of Supplementary Table 1),run:Lestaurtinib_02443_R1,Plate:MR009", "result": 347, "unit": "nM"},
      {"measurement": "potency estimated from few doses", "setting": "FER; compound concentrations:100 nM and 1000 nM (sheet 'Lestaurtinib' of Supplementary Table 1),run:Lestaurtinib_02443_R2,Plate:MR009", "result": 358, "unit": "nM"},
      {"measurement": "potency estimated from few doses", "setting": "FER; compound concentrations:100 nM and 1000 nM (sheet 'Lestaurtinib' of Supplementary Table 1),run:Lestaurtinib_02473_R2,Plate:MR010", "result": 343, "unit": "nM"},
      {"measurement": "potency estimated from few doses", "setting": "FER; compound concentrations:100 nM and 1000 nM (sheet 'Lestaurtinib' of Supplementary Table 1),run:Lestaurtinib_02482_R1,Plate:MR011", "result": 406, "unit": "nM"},
      {"measurement": "potency estimated from few doses", "setting": "FER; compound concentrations:100 nM and 1000 nM (sheet 'Lestaurtinib' of Supplementary Table 1),run:Lestaurtinib_02482_R2,Plate:MR011", "result": 336, "unit": "nM"},
      {"measurement": "potency estimated from few doses", "setting": "FER; compound concentrations:100 nM and 1000 nM (sheet 'Lestaurtinib' of Supplementary Table 1),run:Lestaurtinib_02487_R1,Plate:MR012", "result": 221, "unit": "nM"}
    ]}
  ]
}
